# Measurements as given in ChEMBL document CHEMBL3988442, “University of Dundee, Small-Polar-MMV Screening Library” (2021).
# Hit rate of the full screen: of about 69,000 compounds, about 950 (1.4%) showed an effect of 50% or more. What follows is part of a selection rich in strong results, with near analogues and random picks from the rest.
# Tested on: Mycobacterium tuberculosis
# Experiment: Cornell M. t heat shock assay; note: in the data most compounds retested in dose-response had high values
# Format: functional, organism-based
# Set-up: dose or concentration left out as unconfirmed
row,SMILES,Percent Effect
1,Cc1cncc(C(=O)N2C[C@H]3CCC[C@@]3(COc3ccccn3)C2)c1.O=C(O)C(F)(F)F.O=C(O)C(F)(F)F,-23.58%
2,COC[C@]1(O)CCN(Cc2c[nH]c(CC3CCCC3)n2)CC1(C)C,-12.53%
3,Cc1cc(N(C)Cc2ccsc2)n2nc(C)c(C)c2n1,86.91%
4,Cc1nn(C)cc1CN1CCc2c(nc(-c3ccccn3)[nH]c2=O)C1,2.88%
5,Cc1ccccc1C1CCCN1Cc1nc2c(cnn2C)c(=O)[nH]1 (configuration not stated),-11.52%
6,CN(CCCOc1ccccc1)Cc1nccn1C,-13.65%
7,CCSCCNc1cc(C)nc2c(C)c(C)nn12,105.5%
8,CS(=O)(=O)N1CCN(c2ccnc(N3CCCCC3)n2)CC1,54.19%
9,Cc1cnn(CC2CN(Cc3nc4ccccc4s3)CCO2)c1 (configuration not stated),-2.009%
10,Cl.Cl.Cn1cc(C(=O)NCc2cncc3c2CCN(c2ccccn2)C3)cn1,-14.06%
11,CC(C)N(C)Cc1cnc2n1CCN(Cc1cccc(F)c1)C2.O=C(O)C(F)(F)F.O=C(O)C(F)(F)F,-5.438%
12,Cc1nc(CCN)cc(N2CCC(O)(c3ccc(Cl)cc3)CC2)n1,-16.16%
13,Cc1nc(CN2CCc3nc(N4CCCC4)nc(NC(C)C)c3C2)cs1,104.3%
14,Cn1cc(N2CC3(COCCN(Cc4ccccn4)C3)OCC2=O)cn1.O=C(O)C(F)(F)F (configuration not stated),-20.33%
15,CC(C)c1cc2c(s1)NC(c1ccccn1)NC2=O (configuration not stated),100.6%
16,CC(C)CNC(=O)N1CC[C@@H]2CN(Cc3cccnc3)S(=O)(=O)[C@@H]2CC1.O=C(O)C(F)(F)F,36.35%
17,O=C(O)C(F)(F)F.c1cncc(-c2ccc3c(c2)C2(CC3)CCN(c3nncs3)CC2)c1,12.31%
18,Clc1ccc(OCCNCCn2cccn2)cc1,-6.93%
19,Cl.c1ccc(CNc2cc(C3CCCNC3)ccn2)nc1 (configuration not stated),18.31%
20,CN(C)CC(=O)N1CCC2(CC1)CN(c1ccsc1)C(=O)CO2.O=C(O)C(F)(F)F,-14.58%
21,Cl.NCC(=O)N1CCC(c2ccnc(Nc3cc(C(F)(F)F)ccn3)n2)C1 (configuration not stated),-2.931%
22,Cl.Cn1cc([C@@H]2CN(S(=O)(=O)c3ccccc3F)C[C@H]2N)c2ccncc21,-1.741%
23,c1ccc(COc2ccccc2CNC2CCc3ncnn3C2)cc1 (configuration not stated),4.249%

row,SMILES,Percent Effect
1,Cc1ccc(-c2cc(-c3c(C)nn(CCO)c3C)c(C#N)c(N)n2)cc1,10.03%
2,Cl.c1cc(CNCc2ccc(Cn3cncn3)cc2)c2c(c1)OCCO2,-1.246%
3,CCOCC1CN(CC2CC2)Cc2nn(CC3CC3)cc21.O=C(O)C(F)(F)F (configuration not stated),0.05869%
4,O=C(O)C(F)(F)F.O=C(c1ccsc1)N1CCO[C@@H]2CN(Cc3nccs3)C[C@@H]2C1,10.37%
5,Cc1ccc(CN2CCn3c(CN4CCN(C)CC4)cnc3C2C)s1.O=C(O)C(F)(F)F.O=C(O)C(F)(F)F.O=C(O)C(F)(F)F (configuration not stated),-29.44%
6,c1ccc(-c2nnc(CNCC3CCCN3c3cccnn3)o2)cc1 (configuration not stated),-22.96%
7,Cc1ccc(CN(CCCn2ccnc2)Cc2cnn(C)c2)s1.O=C(O)CC(O)(CC(=O)O)C(=O)O,-39.87%
8,Cn1ccnc1C(NCc1ccccc1)c1ccc(F)cc1 (configuration not stated),113.8%
9,Cc1ccc(CNCc2nccn2C)c(OC(C)(C)C)c1,50.94%
10,CCOCCNc1nc(C2CCCC2)nc2c1cnn2C,10.38%
11,Cc1ccc(N2CCC3(CCN(C(=O)c4ccnnc4)CC3)CC2)nn1.O=C(O)C(F)(F)F,-48.43%
12,Cc1ccc(S(=O)(=O)N2CCN(CCCn3ccnc3)CC2)cc1,15.57%
13,CC(=O)Nc1nc(CN2CCCC2Cn2cc(C)cn2)cs1 (configuration not stated),69.78%
14,Cc1cnc(C(=O)N2Cc3ncn(C)c3C(COCC(C)C)C2)cn1.O=C(O)C(F)(F)F (configuration not stated),6.608%
15,Cn1cccc1C(=O)N1C[C@H]2CN(CC3CC3)C(=O)[C@H]2C1,12.5%
16,COCCO[C@@H]1CCN(C(=O)c2ccc(C)o2)[C@@H]1Cc1cnn(C)c1,11.53%
17,Cc1cnn(CC(=O)NCC2CCN(c3cc(Cl)ccc3C)C2)c1 (configuration not stated),0.4801%
18,CN1CCC(c2nnc3ccc(C(=O)NC4CCCC4)cn23)C1.O=C(O)C(F)(F)F (configuration not stated),-23.72%
19,Cc1nc(C)n(CC2CCCN2Cc2nc3ccccc3nc2C)n1 (configuration not stated),-3.804%
20,O=C(O)C(F)(F)F.O=C(c1cscn1)N1CC[C@@H]2[C@@H]1CCN2CC1CCOCC1,39.35%
21,CCCC(=O)NCCc1cc(NC)nc(-c2ccccn2)n1,12.39%
22,CN1CCN(Cc2cn3c(n2)CN(Cc2cccc(F)c2)CC3)CC1.O=C(O)C(F)(F)F.O=C(O)C(F)(F)F.O=C(O)C(F)(F)F,-2.625%
23,COC(C)(C)Cn1ccnc1-c1cccc(C(C)N(C)C)c1 (configuration not stated),-20.81%

row,SMILES,Percent Effect
1,CC(CN1CCOCC1)OC(=O)c1ccccc1I.Cl (configuration not stated),-19.16%
2,CN1CCC(c2nc3ccc(-c4cccc(F)c4)cn3n2)CC1.O=C(O)C(F)(F)F,3.867%
3,CCN(CC)c1ccc(NC(=O)NCC2CCOC2)cn1 (configuration not stated),3.627%
4,c1cncc(-c2ccc3c(c2)C2(CCNCC2)CC3)c1,-40.79%
5,COCCNC(=O)Cn1c(-c2ccc(F)cc2)nc(C)c(CCO)c1=O,29.85%
6,Cl.O=C(C1CCC1)N1C[C@@H](c2ccsc2)[C@@H]2CN(C3CCCC3)CC[C@@H]21,-4.778%
7,CC(C)(C)n1cc(C(=O)NCCCn2ccnc2)c2cccnc21,-4.729%
8,CCn1ccnc1CNCc1ccc(C)cc1OC(C)(C)C,55.22%
9,CS(=O)(=O)NC1CCN(C(=O)c2cc3ccccc3s2)C1 (configuration not stated),0.7353%
10,O=C(CN1CC(c2nc(-c3ccco3)no2)C1)NCCc1ccccc1.O=C(O)C(=O)O,-7.325%
11,COc1cccc(-c2nc(CNC(C)Cn3cccn3)cs2)c1 (configuration not stated),89.4%
12,Cc1nc(N2CCC(O)(c3ccccc3)CC2)c2c(C)nn(C)c2n1,12.95%
13,Cc1nc(CN2CCCC(N(C)c3ccc(C#N)cn3)C2)no1 (configuration not stated),-30.96%
14,CN(C)CCN1C(=O)CCC12CCCN(C(=O)N(C)C)CC2.O=C(O)C(F)(F)F (configuration not stated),-13.38%
15,O=C(O)C(F)(F)F.O=C(O)C(F)(F)F.c1ccc(N2CCC3(COCCN(Cc4cccs4)C3)C2)nc1 (configuration not stated),0.5206%
16,COc1c(CNC2CCCOc3ccc(F)cc32)c(C(C)C)nn1C.Cl (configuration not stated),-10.1%
17,COC(=O)c1cccc(CN(C)C(C)c2ccccn2)c1 (configuration not stated),-7.966%
18,Cc1cc(N[C@@H](CO)c2ccccc2)n2nc(C)c(C)c2n1,11.1%
19,CC(C)CC(NCc1ccsc1)c1ccccn1 (configuration not stated),95.2%
20,CCn1ccc(-c2cc(NCCCOc3cccc(C)c3)nc(C)n2)n1,104.2%
21,Cc1ccccc1C1CCN(CCn2cc(-c3nccn3C)nn2)C1 (configuration not stated),32.84%
22,Cl.FC(F)CNc1cnc(C2CCCN2)cn1 (configuration not stated),-21.09%
23,CCC1(CC)Cc2ccccc2-c2nc(CN(C)C)nc(O)c21,51.81%

row,SMILES,Percent Effect
1,CNC(=O)N1C[C@H]2C[C@H](C(=O)Nc3cccnc3)[C@@H](C1)O2.O=C(O)C(F)(F)F,-3.973%
2,CN(Cc1cccc(C(=O)Nc2ccnn2C)c1)CC1(C)COC1,-8.064%
3,Cn1cnc2c1CCN(Cc1csc(-c3ccsc3)n1)C2,121.8%
4,CN(C)C(=O)[C@@H]1CC[C@@H]2[C@@H](CCN2Cc2nccs2)O1.O=C(O)C(F)(F)F,11.33%
5,Cc1nc(C2(O)CCCNCC2)sc1CCOc1ccc(F)cc1.Cl (configuration not stated),-29.66%
6,CC(C)CCc1nc(CNCC2CCCN2c2cccnn2)cs1 (configuration not stated),75.49%
7,Cc1cnn(CC2CCCN2CC(=O)NC2CCOCC2)c1 (configuration not stated),-0.7823%
8,CN1CCN(S(=O)(=O)c2ncn(C)c2Cl)CC1,-34.66%
9,CC(=O)N1CCC(=O)N(C2CCCC2)Cc2ccccc21,18.8%
10,COCCn1cnnc1CNc1cc(C)nc2c(C)c(C)nn12,44.3%
11,O=C(O)C(F)(F)F.O=C(O)C(F)(F)F.c1cc(COC[C@]23COC[C@H]2CN(CC2CCC2)C3)ccn1,-30%
12,c1ncn(CC2CCCN2Cc2cn3ccsc3n2)n1 (configuration not stated),-23.29%
13,CC(C)(C)c1cnc(CNCC2CCCN2c2cccnn2)o1 (configuration not stated),-26.2%
14,NC(=O)c1ccc(CNC(=O)Nc2cn[nH]c2)cc1,-17.84%
15,Clc1ccc(C2(CNC3=NCCN3)CC2)cc1.I,-24.96%
16,CCCC(NC(=O)c1ccccn1)c1nnc2ccccn12 (configuration not stated),-4.17%
17,Cc1cnc(N2CCc3c(CNc4ccnc(C)n4)cncc3C2)nc1.Cl,12.07%
18,CC(C)c1nnc2n1CC(CNCc1ccsc1)CC2 (configuration not stated),-8.8%
19,CC(=O)N1CCN(Cc2ccncc2)CC2(CC(=O)N(C)C2)C1.O=C(O)C(F)(F)F.O=C(O)C(F)(F)F (configuration not stated),-4.515%
20,CCN1CCc2c(sc3c2C(=O)NC(/C=C\c2ccccc2)N3)C1 (configuration not stated),-24.35%
21,CC(C)n1nc(CN2CCOCC2)c2c1CN(C(=O)c1ccno1)C2.O=C(O)C(F)(F)F,17.65%
22,CN(C)S(=O)(=O)N1CC[C@]2(C[C@@H](Oc3cccnc3)CO2)C1.O=C(O)C(F)(F)F,-11.53%
23,COc1ccc(C[C@H]2CN(C(=O)c3ccc(C)nc3)CC[C@@H]2OC)cc1.O=C(O)C(F)(F)F,-2.913%
